# An excerpt weighted towards active compounds, which were near 4.2% of everything screened.
# NLRP3 yeast inh: NALP3 inflammasome inhibitors in reconstituted yeast, primary screen, luminescence, uHTS; Yeast reconstituted NLRP3/ASC/caspase-1, beta-gal luminescence, 24 h; inhibition, % at 10 µM; hit rate 0.39% among 330,000;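 active = inhibition of 50% or more; inactive = inhibition below 50%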;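 note: plate controls were induced DMSO wells for no effect and uninduced yeast grown without galactose for full effect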
# NALP1 yeast inh: NALP1 inflammasome inhibitors in reconstituted yeast, colorimetric, S. cerevisiae, triplicate retest; S. cerevisiae NALP1/ASC/caspase-1 growth, X-gal OD620, 72 h; inhibition, % at 10 µM; hit rate 0.61% among 280,000; AID 2071, 2009; in the data active = inhibition mostly above about 24%, no sharp cut-off; inactive = mostly below about 32%
# V-ATPase pH: regulators of yeast V-ATPase proton pumping, primary screen, pHLuorin cytosolic pH fluorescence; hit rate 0.37% among 350,000; response, % at 10 µM; S. cerevisiae; AID 504577, 2011; in the data active = response mostly above about 7.3%, no sharp cut-off; inactive = mostly below about 5.4%; note: actives read high
# TIM10 inh: growth inhibitors of isogenic TIM10 control yeast, primary screen, counter-screen for tim10-1 yeast inhibitor project, luminescence, uHTS; S. cerevisiae TIM10 strain growth, BacTiter-Glo luminescence, 24 h; inhibition, % at 10 µM; hit rate 1.4% among 330,000; AID 463195, 2010;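 active = inhibition of 40% or more at the single tested concentration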;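 note: wild-type TIM10 isogenic control strain grown at permissive 25 °C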
# tim23-1 inh: growth inhibitors of tim23-1 mutant yeast, primary screen, luminescence, uHTS; S. cerevisiae tim23-1 growth, BacTiter-Glo luminescence, 24 h; inhibition, % at 20 µM; hit rate 1.3% among 330,000;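 active = growth inhibition of the mutant yeast at or above 50%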;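 note: temperature-sensitive mutant grown at 25 °C; plate controls were DMSO-treated mutant yeast for no effect and medium wells lacking yeast for full effect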
# tim10-1 inh: growth inhibitors of tim10-1 mutant yeast, primary screen, luminescence, uHTS | inhibition, % at 20 µM | hit rate 2.2% among 330,000 | AID 463190, 2010 | S. cerevisiae tim10-1 ts strain growth, BacTiter-Glo, 24 h;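 active = inhibition of at least 40%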;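 note: mutant grown at 25 °C; 0% = DMSO wells with yeast and 100% = wells holding no yeast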
# tim10-1 confirm: growth inhibitors of tim10-1 mutant yeast, confirmation, single concentration, luminescence, S. cerevisiae | shares compounds with tim10-1 inh | hit rate 56% among 7,400 | inhibition, % at 20 µM | S. cerevisiae tim10-1 ts strain growth, BacTiter-Glo, 24 h;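 active = inhibition of yeast growth at or above a set limit in either of two repeat tests at 20 µM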;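 note: tim10-1 mutant grown at permissive 25 °C to find synthetic lethal compounds; 0% = DMSO yeast wells and 100% = medium wells without yeast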
# * = called active by the depositor; . = no result shown.
SMILES,NLRP3 yeast inh,NALP1 yeast inh,V-ATPase pH,TIM10 inh,tim23-1 inh,tim10-1 inh,tim10-1 confirm
Cc1ccccc1CSCC(=O)N1CCN(c2ccccc2)CC1,-8.6,29.9,-0.6,10.1,26.9,44.0*,22.6
S=c1[nH]ncn1NCc1ccc(Cl)cc1Cl,22.1,1.9,-0.8,-16.3,4.8,8.9,.
COc1ccc(C)cc1NC(=O)c1ccc(CN2CCN(c3ccccc3)CC2)cc1,34.4,52.1,2.9,21.2,36.2,46.3*,29.9
O=C(NNC(=O)c1cc(Cl)ccc1O)c1cccc(S(=O)(=O)N2CCOCC2)c1,12.4,.,-5.8,-1.3,-4.5,4.5,.
O=C(c1cn(-c2ccccc2)nc1-c1ccc(Cl)s1)N1CCOCC1,9.0,39.6,-4.3,20.7,24.9,43.7*,25.2
C/C(CC(=O)Nc1ccc(N(C)C)cc1)=N\NC(=O)c1ccc(C(C)(C)C)cc1,16.2,13.6,-3.4,21.1,38.1,53.2*,33.3*
Cc1ccc(Nc2c(-c3ccco3)nc3nc(C)cc(C)n23)cc1,16.9,5.4,-0.8,16.6,10.0,41.1*,13.8
Cc1ccccc1Nc1nc(N)c2ccccc2n1,17.4,13.9,-4.9,22.8,27.5,28.0,.
COc1cccc(CC(=O)OC(C)C(=O)NCc2ccc3c(c2)OCO3)c1 (stereo unspecified),15.5,.,-1.5,-4.8,4.2,7.1,.
COc1ccc([C@@H](C)NC(=O)c2ccc3oc(C(C)C)nc3c2)cc1,9.3,12.3,-2.1,29.8,25.5,16.1,.
CCCn1c(SCC(=O)Nc2sc(C)c(C)c2C#N)nnc1C(C)C,10.0,20.2,6.9,16.9,21.9,22.0,.
Oc1ccccc1C=NNC(=S)NC1CC2C=CC1C2 (stereo unspecified),.,.,0.6,.,.,.,.
Fc1ccc(-c2nn3c(C4COc5ccccc5O4)nnc3s2)cc1 (stereo unspecified),1.8,7.0,-2.9,34.3,25.3,47.5*,43.2*
Cc1nc2sccn2c(=O)c1S(=O)(=O)N1CCN(c2cccc(C(F)(F)F)c2)CC1,-7.2,17.5,0.1,29.4,38.1,41.8*,27.1
O=C(C1CCN(c2ncnc3c2nc2n3CCCCC2)CC1)N1CCN(c2ccc(F)cc2)CC1,17.1,7.8,1.4,-63.2,-28.4,43.7*,-96.8
O=C(NC1CCCCC1)c1ccc2c(c1)OCO2,16.5,-8.1,-4.0,-11.3,5.1,-6.1,.
CN1CCN(CC(=O)c2cc(C(C)(C)C)c(O)c(C(C)(C)C)c2)CC1,-14.8,-12.0,1.8,24.4,23.6,43.9*,25.9
CN(C)CCCN(C(=O)c1cc2cc([N+](=O)[O-])ccc2s1)c1nc2cc3c(cc2s1)OCCO3,17.3,.,-2.2,29.9,8.8,79.0*,26.9*
O=C(NNC(=S)Nc1cccc(C(F)(F)F)c1)c1ccc(Cl)cc1Cl,16.1,13.2,-1.1,17.2,39.9,51.6*,46.4*
C/C(=N/NS(=O)(=O)c1ccccc1)c1ccc(Cl)cc1,6.1,-0.7,1.3,32.2,12.6,40.0,19.5
COc1cccc(/C=C2\SC(=S)N(CCC(=O)N3CCCCC3CCO)C2=O)c1 (stereo unspecified),14.7,31.7,-9.1,9.7,35.5,31.7,.
CC1CCC2(CC1)NC(=O)N(CC(=O)Nc1sc3c(c1C(N)=O)CCC3)C2=O (stereo unspecified),-1.5,11.0,-0.2,-1.5,-2.1,-0.6,.
COC(CN(C(=O)CCl)C(C(=O)NC1CCCCC1)c1ccc(Cl)cc1)OC (stereo unspecified),3.7,25.5,-2.4,33.6,38.3,43.0*,29.9
CCOC(=O)N1CCC(n2c(SCC(=O)NCc3ccccc3)nc3ccccc3c2=O)CC1,10.4,-9.8,-3.9,25.1,31.7,43.4*,20.9
CCC(C)c1ccc(NC(=O)C2CCCN(c3ncccn3)C2)cc1 (stereo unspecified),7.1,-18.4,1.2,37.2,43.4,41.9*,40.8*
SMILES,NLRP3 yeast inh,NALP1 yeast inh,V-ATPase pH,TIM10 inh,tim23-1 inh,tim10-1 inh,tim10-1 confirm
CCOC(=O)c1sc2nc3c(cc2c1N)COC(C)(C)C3,24.1,-78.0,-5.3,4.2,20.1,40.1*,25.6
COc1ccc(C23CC4CC(CC(C4)C2)C3)cc1C(=O)NCCN(C)C,15.9,30.8,2.0,16.8,4.8,13.9,.
c1ccc(-c2cc(-c3nc4ccccc4[nH]3)c3ccccc3n2)cc1,30.2,26.4,0.8,21.9,40.4,50.6*,38.4*
CCOc1ccccc1C(=O)Nc1cc(OC)ccc1OC,29.3,3.8,1.3,39.5,42.1,43.1*,37.2*
Cc1c(Cl)cccc1NC(=S)NCc1ccc(Cl)cc1,15.2,.,3.7,-10.4,-10.5,24.5,.
O=C(Nc1ccc2c(c1)OCO2)c1ccc2c(c1)OCO2,19.7,33.9,-1.4,6.0,13.4,11.6,.
O=C(OCc1nnc(-c2ccc(Cl)cc2)o1)C12CC3CC(CC(O)(C3)C1)C2,12.0,-3.3,2.1,12.8,8.1,3.5,.
COc1ccc(C2(CNC(=O)c3ccc(OCC(C)C)cc3)CCOCC2)cc1,12.9,30.1,-2.4,22.7,36.5,37.8,.
CCOC(=O)N/N=C/C=C/c1ccccc1[N+](=O)[O-],27.1,-5.0,0.2,-12.3,24.3,29.8,.
COc1ccccc1N1CCN(C(=O)c2ccc(N3CCCC3=O)cc2)CC1,12.3,29.4,-0.2,14.5,12.9,4.8,.
COc1ccc2nc(NC3=NCCC3)sc2c1,32.4,6.4,-1.4,17.5,11.5,9.0,.
O=S(=O)(c1ccc(NC(=S)N/N=C/c2c3ccccc3cc3ccccc23)cc1)N1CCOCC1,-0.5,10.3,-4.1,34.3,17.2,50.2*,29.5*
CC(C)NC(=O)NC(=O)COc1ccc(Br)cc1Br,17.9,23.7,-3.1,18.1,45.3,44.7*,23.8
Cc1ccc(S(=O)(=O)N(C)CC(=O)N2CCN(Cc3ccccc3)CC2)cc1,16.4,5.7,-5.5,29.4,18.3,46.6*,23.4
c1ccc(-c2nnc(-c3ccccc3)nn2)cc1,40.6,.,-0.1,18.7,3.8,4.3,.
COc1ccc(CN(Cc2ccccn2)S(=O)(=O)c2ccc(-n3cnnn3)cc2)cc1,-10.4,1.4,4.1,7.4,3.2,40.1*,8.6
COc1cc(NC(=O)Cc2ccc(S(=O)(=O)N3CCOCC3)s2)c(OC)cc1Cl,-9.6,.,-8.7,12.7,24.5,29.8,.
COc1ccccc1C(=O)Nc1ccccc1N1CCN(C(=O)c2ccc(Cl)cc2)CC1,13.9,2.4,-4.0,29.1,43.9,47.3*,16.8
Cc1cc(Nc2ccc(Cl)cc2)n2nnnc2n1,19.7,6.4,-9.3,8.2,23.2,28.7,.
Cc1nc2sc3c(=O)[nH]nnc3c2c(C)c1Br,14.1,9.0,0.0,7.5,42.7,42.3*,30.9

# Screens deposited in PubChem BioAssay by several laboratories.
